This is an account of results in PubChem BioAssay (NCI).

Test in all cases: NCI-60 one-dose screen, 48 h (100 = growth as untreated, 0 = no growth, -100 = all killed)
Conditions in all cases: 10 µM unless noted

The subject of experiment [1] is DU-145 prostate.
Experiment [2] concerns K-562 leukemia.
The test system of experiment [3] is MALME-3M melanoma.
The subject of experiment [4] is MDA-MB-231 breast.
In experiment [5] the test system is RXF 393 renal.
Experiment [6] deals with SF-268 CNS.
Experiment [7] concerns SF-295 CNS.
Experiment [8] has as its system SF-539 CNS.
In experiment [9] the test system is UACC-257 melanoma.
In experiment [10] the test system is M14 melanoma.
The test system of experiment [11] is HCT-15 colon.
For experiment [12], the system named is HT29 colon.
Experiment [13] concerns SNB-75 CNS.
For experiment [14], the system named is SNB-19 CNS.
For experiment [15], the system named is U251 CNS.
The subject of experiment [16] is PC-3 prostate.
Experiment [17] has as its system SK-MEL-5 melanoma.
Experiment [18] relates to UACC-62 melanoma.
The subject of experiment [19] is LOX IMVI melanoma.
Experiment [20] has as its system SK-MEL-28 melanoma.

Each structure is given as a SMILES string. Where “and” joins values, the source holds several entries; their conditions need not be identical. Identical values can stand only once. Compounds without any hit were thinned out: in the full panel of roughly 83,000, 20% have a hit.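 Single-concentration screen, 48 h exposure, 96-well plates. Endpoint: percent growth. Below 10 = active.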 Values without a mark were called inactive. Calls of active or inactive are those of the source. Where a SMILES comes first, the peptide text is derived from it.

As to `CN(C)c1ccc(/C=C\C(=O)c2ccccc2)cc1`, the growth was 86.8% and 89.2% and 79.1% in experiment [1]; 15.3% and 26.7% and 42.6% in experiment [2]; 87.5% and 84.4% and 83% in [3]; 104% and 84.4% and 105% in experiment [4]; 92.4% and 102% in experiment [5]; 92.4% and 90% and 85.2% in experiment [6]. Also, the growth in [7] was 66.3% and 91.5% and 98%; in experiment [8] it was 88% and 95.7% and 94.4%; in experiment [9], 83.8% and 92.7% and 98.1%; in experiment [10], 89.7% and 79.2% and 72.5%; in [11], 83.3% and 66.5% and 72%; in experiment [12], 53.6% and 58.5% and 57.6%. For the same compound, the growth in experiment [13] is 70.1% and 100% and 93.4%; in experiment [14], 98.7% and 92.3% and 61.6%; in [15], 82.2% and 80.6%; in [16], 88.3% and 94.4% and 76%; in [17], 95.2% and 89.4% and 89.1%; in [18] it was 88.4% and 91.1% and 84.9%. Also, the growth in [19] is 84.5% and 75.6% and 77.4%; in experiment [20], 93% and 103% and 89.8%.

Turning to `c1ccc(-c2nc3ccccc3s2)cc1`, the growth in experiment [1] was 113%; in experiment [2], 102%; in experiment [3], 97.5%; in experiment [4], 68.5%; in experiment [5], 106%; in experiment [6], 95%. Also, the growth in [7] was 97.9%; in [8], 96%; in experiment [9] it was 98.5%; in experiment [10], 97.3%; in experiment [11], 92.2%; in [12], 114%. For the same compound, the growth in experiment [13] is 91.7%; in experiment [14] it was 95.3%; in [16] it was 86.9%; in experiment [17], 89.8%; in experiment [18] it was 75.7%; in [19], 88.5%. In addition, the growth in experiment [20] was 104%.

For `NC(Cc1ccccc1)C(=O)NC(Cc1ccccc1)C(=O)O` (stereo not drawn) (H-Phe-Phe-OH; configuration not given here), the growth in experiment [1] was 111% and 106%; in experiment [2], 97.9% and 114%; in experiment [3], 99.4%; in experiment [4], 115% and 108%; in [5], 105%; in experiment [6], 101% and 106%. In addition, the growth in experiment [7] was 107% and 99.4%; in experiment [8], 101% and 92.6%; in [9] it was 88.2% and 92.8%; in experiment [10] it was 103% and 97.1%; in experiment [11], 106% and 98.3%; in [12], 101% and 104%. The growth is 88.1% and 93.5% in experiment [13]; 94.5% and 100% in experiment [14]; 95.2% and 90.6% in [16]; 100% and 94.8% in experiment [17]; 104% in [18]; 95.3% and 103% in experiment [19]. Besides, in experiment [20], the growth is 103% and 105%.

In the case of `COc1cc(C(O)C2C(=O)OCC2C2(c3ccc4c(c3)OCO4)SCCCS2)cc(OC)c1OC` (centres undefined), the growth is 103% in experiment [1]; 97.7% in experiment [2]; 91.1% in experiment [3]; 95.3% in experiment [4]; 101% in experiment [5]; 94.3% in experiment [6]. The growth in experiment [7] was 92.9%; in [8] it was 102%; in experiment [9], 104%; in experiment [10], 96.8%; in experiment [11], 96.6%; in experiment [12], 102%. Besides, the growth is 96.4% in experiment [14]; 100% in [15]; 84.1% in [16]; 99.1% in experiment [17]; 87.5% in experiment [18]; 92.1% in experiment [19]. Moreover, the growth in experiment [20] is 108%.

On to `c1ccc(CNCCNCc2ccccc2)cc1`, for which the growth in [1] was 114%; in [2], 98.1%; in [3], 109%; in [4], 118%; in experiment [5] it was 104%; in experiment [6], 120%. The growth was 90.8% in experiment [7]; 101% in experiment [8]; 117% in experiment [9]; 111% in [10]; 101% in experiment [11]; 108% in experiment [12]. In addition, the growth is 86.7% in experiment [13]; 107% in experiment [14]; 92.4% in [16]; 107% in experiment [17]; 105% in [18]; 110% in [19]. For the same compound, the growth in experiment [20] is 108%.

As for `CCCCOC(=O)/C=C\C(=O)NC(N)=O`, the growth was 91.1% in experiment [1]; 82.3% in experiment [2]; 92.3% in [3]; 75.5% in experiment [4]; -13.6% (active) in experiment [5]; 96.6% in experiment [6]. Also, the growth in [7] was 103%; in experiment [8] it was 95.7%; in [9] it was 77.8%; in [10], 92.1%; in experiment [11] it was 90.8%; in experiment [12], 97%. Further, the growth in experiment [13] was 95.9%; in experiment [14], 91.4%; in [16] it was 83%; in [17], 99.8%; in experiment [18], 79.1%; in [19] it was 79.1%. Also, in experiment [20], the growth was 97.6%.

For `O=C(/C=C/c1ccccc1)c1ccccc1`, the growth in experiment [1] is 97.7%; in experiment [3], 128%; in experiment [4], 110%; in experiment [5], 114%; in experiment [6], 97.2%; in [7] it was 99.1%. For the same compound, the growth in [8] was 88.2%; in experiment [9], 106%; in [10], 98.1%; in [11], 86.3%; in experiment [12], 68.9%; in experiment [13] it was 101%. Moreover, the growth is 79% in experiment [14]; 111% in [16]; 84.4% in experiment [17]; 102% in experiment [18]; 89.7% in experiment [19]; 115% in [20].

For `CCCCCCCCCCNC(=O)CI`, the growth in experiment [1] was 99.1%; in [2], 0.309% (active); in experiment [4] it was 9.39% (active); in experiment [5], -86.5% (active); in [6] it was 37.1%; in experiment [8], 39.1%. Also, the growth in experiment [9] was 66.3%; in experiment [10], -24.8% (active); in experiment [11], 14%; in [12], -54.9% (active); in experiment [13] it was -30.7% (active); in [14] it was 89.2%. The growth in experiment [16] is -39.8% (active); in experiment [17], 3.04% (active); in [18] it was 59.4%; in [19] it was -73.2% (active); in [20], 58.4%.

On to `Nc1cc(N)c(N)cc1N`, for which the growth in experiment [1] is 109%; in experiment [2], 9.58% (active); in [3], 62%; in experiment [4], 89.6%; in [5], 51.3%; in [6] it was 74.2%. For the same compound, the growth in [7] is 87.8%; in experiment [8] it was -3.2% (active); in [9], -46.4% (active); in experiment [11], 54.2%; in [12], 82.4%; in [13], 56.6%. Further, the growth is 84.5% in experiment [14]; 92.7% in experiment [16]; -92.7% (active) in experiment [17]; -40.3% (active) in experiment [18]; -93.8% (active) in experiment [19]; 78.7% in experiment [20].

Turning to `COc1ccc(Nc2ccc3ccccc3c2)cc1`, the growth in [1] is 83.2%; in experiment [2] it was 31.6%; in [4] it was 77.9%; in experiment [5] it was 58.6%; in experiment [6], 81.2%; in experiment [7], 79.6%. The growth was 93.1% in experiment [8]; 72.9% in experiment [10]; 78.2% in experiment [11]; 64.9% in experiment [12]; 64.3% in [13]; 79.5% in experiment [14]. Further, the growth in experiment [16] is 71.5%; in experiment [17], 73.8%; in experiment [18], 62.1%; in [19], 74.2%; in experiment [20], 89.8%.

Take `NC(Cc1c[nH]c2ccccc12)C(=O)O` (centres undefined): the growth in experiment [1] is 103% and 113%; in experiment [2], 136% and 101%; in [3], 118% and 96.3%; in experiment [4] it was 104% and 97.1%; in experiment [5], 91.4% and 103%; in [6], 105% and 101%. Besides, the growth in experiment [7] was 99.4% and 102%; in experiment [8], 93.8% and 96.8%; in experiment [9], 66.9% and 94%; in experiment [10], 93.2% and 98.4%; in [11] it was 107% and 104%; in experiment [12], 110% and 97.4%. Besides, the growth is 94.4% and 79.6% in experiment [13]; 104% in experiment [14]; 91% and 86.7% in experiment [16]; 124% and 101% in experiment [17]; 87.3% and 92.5% in experiment [18]; 96.1% and 95.8% in [19]. Further, the growth in [20] was 132% and 106%.
